About 83,000 compounds went through this panel and 20% of them were active in at least one assay; those are over-represented in the sample as a whole.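 96-well plates, one dose, 48 hours. Percent growth reported; active if below 10.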 Unmarked numbers belong to inactive results. Calls of active or inactive are those of the source.
Assays:
Experiment in all cases: NCI-60 one-dose screen, 48 h (100 = growth as untreated, 0 = no growth, -100 = all killed)
Details in all cases: 10 µM unless noted
[1] = test system: K-562 leukemia
[2] = test system: MALME-3M melanoma
[3] = test system: MDA-MB-231 breast
[4] = test system: RXF 393 renal
[5] = test system: SF-268 CNS
[6] = test system: SF-295 CNS
[7] = test system: SF-539 CNS
[8] = test system: UACC-257 melanoma
[9] = test system: HCT-15 colon
[10] = test system: M14 melanoma

Compound	growth [1]	growth [2]	growth [3]	growth [4]	growth [5] [%]	growth [6]	growth [7]	growth [8] [%]	growth [9]	growth [10] [%]
O=C(O)c1ccc(NC(=O)c2ccc(Nc3ccnc(C(F)(F)F)c3)cc2)cc1	94.1%	103%	109%	97.9%	98	108%	104%	99.6	92.1%	
O=[N+]([O-])c1ccc(Oc2cccc(C(F)(F)F)c2)c([N+](=O)[O-])c1	11.2%	52.3%	19.7%	53.6%	32.2	108%	36.9%	53.7	19%	
O=C1N(C2CCCCC2)C(=O)N1C1CCCCC1	55.3%	-16.9% (active)	64.3%	43.2%	65.3	-27.9% (active)	26.5%	22.8	52.7%	30.4
CCCCCCCC/C=C/CCCCCCCC1=NC(C)(C)CN1CCO	-51.6% (active)	64.9%	9.49% (active)	-23.4% (active)	46	30.2%	-5.97% (active)	20.1	-34.9% (active)	
CC1=C(C(=O)Nc2ccccc2)C(c2ccc3c(c2)OCCO3)NC(=O)N1 (stereo not given)	98.5%	96.9%	118%	116%	100	114%	100%	102	106%	
CCCc1nn(C)c2c(=O)[nH]c(-c3cc(S(=O)(=O)N4CCN(C)CC4)ccc3OCC)nc12	97.9%	102%	90.5%	120%	119	93%	111%	97.9	103%	102
COc1ccc(Cn2c(NCCCN(C)C)nc(=O)n(Cc3ccc(F)cc3)c2=O)cc1	87.9%	87.9%	81.4%	83.7%	83.7	96.2%	108%	92.4	107%	97.9
O=c1ccn(C2OC(CO)C(O)C2F)c(=O)[nH]1 (stereo not given)	117%	116%	117%	132%	111	105%	103%	114	112%	
